Laboratory results reported in PubChem BioAssay (NCATS).
Results filed as inconclusive are left out. A call without a number means that no potency is given here. Values without a mark were called inactive. The source made the active and inactive calls. Calls come from the whole dose curve; as a rule, active = well fitted cell-killing curve with a large enough effect; inconclusive = small, poorly fitted or top-dose-only effect, or effect the other way; inactive = no such curve, though single readings can be large or run the other way.

How the values were obtained:
[1] = Viability qHTS for spleen associated tyrosine kinase inhibitor (SYKi) naive MV4-11 cells (AID 1963823); note: nearly all actives have a fitted effect of over 40% in size
Method in brief: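 Compounds were dispensed acoustically onto plates, MV4-11 cells (SYKi-naive) added at 500 per well, and plates incubated 72 hr at 37 C. CellTiter-Glo was added and luminescence measured after 10 min.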

[2] = Viability qHTS for spleen associated tyrosine kinase inhibitor (SYKi) drug resistant MV4-11 cells (AID 1963824); note: nearly all actives have a fitted effect of over 35% in size
Method in brief: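 CellTiter-Glo luminescence, read 10 min after reagent addition, reports viability after a 72 hr compound exposure. Cells are an MV4-11 line made resistant to SYK inhibition, seeded at 500 per well onto compound-containing plates.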
Potency is the fitted concentration of half-maximal effect.

| SMILES | viability (% of control) [1] | viability, % of control [2] | Potency [1] | Potency [2] |
| --- | --- | --- | --- | --- |
| CC1OC(OC2C(C)OC(OC3C(OC(=O)C45CCC(C)(C)CC4C4=CCC6C7(C)CCC(OC8OC(C(=O)O)C(O)C(O)C8OC8OC(CO)C(O)C(OC9OC(C)C(O)C(O)C9O)C8O)C(C)(CO)C7CCC6(C)C4(C)CC5)OC(CO)C(O)C3O)C(O)C2O)C(O)C(O)C1O (stereo unspecified) | 89.1% [at 9.25 µM] | 97% [at 9.25 µM] | – | – |
| COc1cc(C(=O)OC[C@H]2O[C@@H](OC(C)(C)C(=O)O)[C@H](O)[C@@H](O)[C@@H]2O)cc(OC)c1O | – | – | inactive | inactive |
| O=C(NNc1nc2cc(F)ccc2n2cccc12)c1cnccn1 | – | – | 820 nM (active) | 731 nM (active) |
| O=c1cc(-c2ccc(O)cc2)oc2cc(OC3OC(CO)C(O)C(O)C3O)c(C3OC(CO)C(O)C(O)C3O)c(O)c12 (stereo unspecified) | – | – | inactive | inactive |
| C[C@@H]1C[C@@H]2O[C@H]2/C=C\C=C\C(=O)Cc2c(Cl)c(O)cc(O)c2C(=O)O1 | – | – | 40.4 nM (active) | 64 nM (active) |
| C=CC(C)(CC/C=C(\C)CC/C=C(\C)CC(O)/C=C(\C)C(=O)O)O[C@@H]1O[C@H](CO)[C@@H](O)[C@H](O)[C@H]1O[C@@H]1O[C@H](CO)[C@@H](O)[C@H](O)[C@H]1O (stereo partly specified) | – | – | inactive | inactive |
| C=C1CC2C3(C)C(O)CC(=O)C(C)(C)C3C(OC(C)=O)C(OC(C)=O)C2(C)C2C(=O)OC(C)(C(=O)OC)C(=O)C12C (stereo unspecified) | – | – | inactive | inactive |
| COC(=O)N[C@H](C(=O)N1CCC[C@H]1c1ncc(-c2ccc(-c3ccc(-c4cnc([C@@H]5CCCN5C(=O)[C@@H](NC(=O)OC)C(C)C)[nH]4)cc3)cc2)[nH]1)C(C)C | – | – | 18600 nM (active) | 16600 nM (active) |
